In PubChem BioAssay (EPA / NIEHS):
Where “and” joins values, the source holds several entries; their conditions need not be identical. Identical values can stand only once. Results filed as inconclusive are left out. Where a structure was tested more than once in an assay, its records may differ in their call. Calls of active or inactive are those of the source. How the source made its calls: active means hit-call score of the fitted dose curve at least 0.9, where 1 is the maximum; inconclusive means response in the unintended direction; inactive means score below 0.9.

What was measured:
[1] = biological target: human Thyroid hormone Receptor alpha (TRa), THRA (gene 7067) (UniProt P10827); assay: ATG_hTRa_XSP1: Attagene TRANS-FACTORIAL Multi-Species (XSP1) HepG2 Assay for human Thyroid hormone Receptor alpha (TRa) (AID 2283805)
Summary of the method: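 HepG2 cells transiently transfected with GAL4-UAS reporter units expressing chimeric NR-Gal4 proteins, dosed 24 hours with 3 nM 6-alpha-fluorotestosterone present. Reporter mRNA measured by RT-PCR and capillary electrophoresis; gain of signal fitted versus DMSO.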

[2] = system: turtle Thyroid Hormone Receptor, alpha (TRa), gene 101949057; assay: ATG_trTRa_XSP1: Attagene TRANS-FACTORIAL Multi-Species (XSP1) HepG2 Assay for turtle Thyroid Hormone Receptor, alpha (TRa) (AID 2283806)
Summary of the method: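 HepG2 cells transiently transfected with GAL4-UAS reporter units and chimeric receptor-Gal4 constructs, with 3 nM 6-alpha-fluorotestosterone present. Reporter mRNA was quantified 24 h after dosing by RT-PCR, 6-FAM labelling and capillary electrophoresis; gain of signal versus DMSO.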

[3] = biological target: zebrafish Thyroid Hormone Receptor alpha (TRa), thraa (gene 30670) (UniProt Q98867); assay: ATG_zfTRa_XSP1: Attagene TRANS-FACTORIAL Multi-Species (XSP1) HepG2 Assay for zebrafish Thyroid Hormone Receptor alpha (TRa) (AID 2283807)
Summary of the method: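 HepG2 cells transiently transfected with GAL4-UAS reporter units including a zebrafish TRa–Gal4 chimera, dosed 24 h with 3 nM 6-alpha-fluorotestosterone present. Reporter mRNA quantified by RT-PCR and capillary electrophoresis; gain versus DMSO.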

[4] = biological target: human Thyroid hormone Receptor beta (TRb), THRB (gene 7068) (UniProt P10828); assay: ATG_hTRb_XSP1: Attagene TRANS-FACTORIAL Multi-Species (XSP1) HepG2 Assay for human Thyroid hormone Receptor beta (TRb) (AID 2283808)
Summary of the method: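 HepG2 cells transiently transfected with reporter units driving GAL4-UAS reporters for chimeric NR-Gal4 proteins; 24 h chemical exposure with 3 nM 6-alpha-fluorotestosterone present. Reporter mRNA quantified by RT-PCR and capillary electrophoresis, gain of signal versus DMSO.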

[5] = ATG_XTT_Cytotoxicity_XSP1: Cytotoxicity Assessment in the Attagene TRANS-FACTORIAL Multi-Species (XSP1) HepG2 Assay (AID 2283810)
Procedure: ATG_XSP1_XTT_Cytotoxicity_multi-species is a cell-based, single-readout assay that uses HepG2, a human liver cell line, with measurements taken at 24 hours after chemical dosing in a 24-well plate. Xsp1 included 3 nM 6-alpha-fluorotestosterone to partially stimulate the androgen receptor.ATG_XTT_Cytotoxicity_XSP1 is an assay component measured from the ATG_XSP1_XTT_Cytotoxicity_multi-species assay. It is designed to make measurements of cell number, a form of viability reporter, as detected with fluorescence intensity signals by XTT cytotoxicity assay technology.This assay endpoint, ATG_XTT_Cytotoxicity_XSP1, was analyzed in the positive analysis fitting direction relative to DMSO as the negative control and baseline of activity. Using a type of viability reporter, loss-of-signal activity can be used to understand changes in the viability. Furthermore, this assay endpoint can be referred to as a primary readout, because the performed assay has only produced 1 assay endpoint. To generalize the intended target to other relatable targets, this assay endpoint is annotated to the cell cycle intended target family, where the subfamily is cytotoxicity.
Human liver HepG2 cells are transiently transfected with multiple reporter transcription units (MRTUs) in 6-well plates using FuGene 6 reagent (Roche; 3 ml FuGene/1 mg DNA). The MRTU constructs are regulated by a cis-regulating element (promoter). […] A major difference between the CIS and TRANS system is that in CIS activities of endogenous TFs are measured, whereas the TRANS assay evaluates changes in activities of exogenous, chimeric NR-Gal4 proteins. […] At the end of 24 hour incubation, total RNA was isolated using TriZol reagent (Invitrogen). The isolated RNA is then reverse-transcribed using oligo(dT) primer and Mo-MLV reverse transcriptase (Invitrogen) with DNAse I (Ambion) treatment for 30 min. The one-tenth of the produced cDNA was amplified by PCR using Taq DNA polymerase (Invitrogen) and two reporter sequence-specific primers. The PCR products were fluorescently labeled by primer extension with 6-arboxyfluorescein (6-FAM) 5'-labeled reporter sequence-specific primer (2 min at 95 C, 20 s at 68 C and 10 min at 72 C) and these products were digested with 5U of HpaI (New England Biolabs) for 2h at 37 C. The fragments were purified using Qiaquick PCR columns (Qiagen), analyzed on an ABI 3130xL genetic analyzer (Applied Biosystems) with peak positions identified by using a set of X-rhodamine (ROX)-labeled MapMarker1000 molecular weight standards (BioVentures). The raw capillary electrophoresis data was processed using Attagraph software (Attagene).

[6] = ATG_M_06_XSP2: Attagene TRANS-FACTORIAL Multi-Species (XSP2) HepG2 Assay for M06 Transcription Factor (Internal Marker) (AID 2283811);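 further: internal background marker reporter mRNA measured by RT-PCR and capillary electrophoresis; hits are increases in signal above the DMSO baseline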
Summary of the method: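 HepG2, multiplexed reporter transfection; 24 h dosing; AR stimulated with 3 nM 6-alpha-fluorotestosterone + 1.5 nM norgestrel; RNA → RT-PCR → 6-FAM primer extension → HpaI → CE. Positive direction vs DMSO.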

[7] = system: turtle Estrogen Receptor (ERa), gene 101933533; assay: ATG_trERa_XSP2: Attagene TRANS-FACTORIAL Multi-Species (XSP2) HepG2 Assay for turtle Estrogen Receptor (ERa) (AID 2283812);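 further: human HepG2 liver cells transiently expressing turtle ERa-Gal4 chimeric receptor; actives raise reporter signal above DMSO so AC50 reflects agonist activity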
Summary of the method: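 HepG2 cells transiently transfected with GAL4-UAS reporter units expressing turtle ERa-Gal4 chimera. Reporter mRNA measured after 24 h dosing by RT-PCR, fluorescent labelling and capillary electrophoresis; gain of signal fitted versus DMSO.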

[8] = biological target: frog Thyroid hormone Receptor alpha (TRa), thra-a (gene 397942) (UniProt P15204); assay: ATG_frTRa_XSP1: Attagene TRANS-FACTORIAL Multi-Species (XSP1) HepG2 Assay for frog Thyroid hormone Receptor alpha (TRa) (AID 2283804)
Summary of the method: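 HepG2 cells transiently transfected with frog TRa-GAL4 chimeric reporter units, dosed 24 hr with 3 nM 6-alpha-fluorotestosterone present; reporter mRNA quantified by RT-PCR, fluorescent labelling and capillary electrophoresis, gain of signal versus DMSO.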

[9] = biological target: zebrafish Thyroid Hormone Receptor beta (TRb), thrb (gene 30607) (UniProt Q9PVE4); assay: ATG_zfTRb_XSP1: Attagene TRANS-FACTORIAL Multi-Species (XSP1) HepG2 Assay for zebrafish Thyroid Hormone Receptor beta (TRb) (AID 2283809)
Summary of the method: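 HepG2 cells transiently transfected with multiplexed GAL4-UAS reporter units expressing chimeric zebrafish TRb–Gal4. Dosed 24 h with 3 nM 6-alpha-fluorotestosterone present; reporter mRNA measured by RT-PCR, HpaI digestion and capillary electrophoresis; gain of signal versus DMSO.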

[10] = biological target: Nuclear receptor subfamily 1 group I member 2 (Mus musculus) (UniProt O54915); assay: ATG_mPXR_XSP1: Attagene TRANS-FACTORIAL Multi-Species (XSP1) HepG2 Assay for mouse Pregnane X Receptor (PXR) (AID 2283803)
Summary of the method: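 Transiently transfected HepG2 cells expressing a receptor-Gal4 chimera drive a GAL4-UAS reporter; 3 nM 6-alpha-fluorotestosterone included. Reporter mRNA read 24 h post-dose by RT-PCR and capillary electrophoresis; gain of signal relative to DMSO.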

Chain of frog Thyroid hormone Receptor alpha (TRa), thra-a (gene 397942) (P15204 whole entry, looked up, the tested form may be a part): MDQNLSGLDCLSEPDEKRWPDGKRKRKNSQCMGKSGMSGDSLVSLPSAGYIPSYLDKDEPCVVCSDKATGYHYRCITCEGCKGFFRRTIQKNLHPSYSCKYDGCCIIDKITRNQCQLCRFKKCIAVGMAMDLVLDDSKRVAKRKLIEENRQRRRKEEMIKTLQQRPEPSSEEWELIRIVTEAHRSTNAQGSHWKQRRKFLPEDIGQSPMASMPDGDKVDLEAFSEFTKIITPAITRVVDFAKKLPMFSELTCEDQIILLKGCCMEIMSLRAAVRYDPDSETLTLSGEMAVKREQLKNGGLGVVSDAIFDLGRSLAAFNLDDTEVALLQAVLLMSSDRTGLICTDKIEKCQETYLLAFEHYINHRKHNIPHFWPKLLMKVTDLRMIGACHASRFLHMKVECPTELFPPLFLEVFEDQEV
Chain of Nuclear receptor subfamily 1 group I member 2 (Mus musculus) (O54915 whole entry, looked up, the tested form may be a part): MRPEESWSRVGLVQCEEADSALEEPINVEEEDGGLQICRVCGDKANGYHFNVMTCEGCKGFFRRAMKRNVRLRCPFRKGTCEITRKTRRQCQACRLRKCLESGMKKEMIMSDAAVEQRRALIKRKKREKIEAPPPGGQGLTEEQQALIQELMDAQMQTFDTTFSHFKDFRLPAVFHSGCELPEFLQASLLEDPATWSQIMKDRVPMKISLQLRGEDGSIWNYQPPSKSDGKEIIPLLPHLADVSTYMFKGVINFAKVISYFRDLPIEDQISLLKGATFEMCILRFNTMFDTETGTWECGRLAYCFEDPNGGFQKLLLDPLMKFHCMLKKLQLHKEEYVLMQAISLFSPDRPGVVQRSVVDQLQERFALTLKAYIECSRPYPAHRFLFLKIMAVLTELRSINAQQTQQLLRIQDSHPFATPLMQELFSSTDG
Chain of zebrafish Thyroid Hormone Receptor beta (TRb), thrb (gene 30607) (Q9PVE4 whole entry, looked up, the tested form may be a part): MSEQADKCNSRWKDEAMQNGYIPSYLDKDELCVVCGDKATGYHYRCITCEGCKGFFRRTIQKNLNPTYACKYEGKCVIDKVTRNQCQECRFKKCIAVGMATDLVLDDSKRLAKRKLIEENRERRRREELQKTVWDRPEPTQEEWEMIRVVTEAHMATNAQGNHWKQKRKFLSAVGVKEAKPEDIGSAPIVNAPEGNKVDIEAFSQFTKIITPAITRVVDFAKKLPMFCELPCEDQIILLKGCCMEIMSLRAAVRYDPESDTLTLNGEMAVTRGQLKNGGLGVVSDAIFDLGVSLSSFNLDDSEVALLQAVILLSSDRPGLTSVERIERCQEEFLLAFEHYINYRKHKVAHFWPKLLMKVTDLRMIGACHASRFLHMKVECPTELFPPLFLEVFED
Chain of zebrafish Thyroid Hormone Receptor alpha (TRa), thraa (gene 30670) (Q98867 whole entry, looked up, the tested form may be a part): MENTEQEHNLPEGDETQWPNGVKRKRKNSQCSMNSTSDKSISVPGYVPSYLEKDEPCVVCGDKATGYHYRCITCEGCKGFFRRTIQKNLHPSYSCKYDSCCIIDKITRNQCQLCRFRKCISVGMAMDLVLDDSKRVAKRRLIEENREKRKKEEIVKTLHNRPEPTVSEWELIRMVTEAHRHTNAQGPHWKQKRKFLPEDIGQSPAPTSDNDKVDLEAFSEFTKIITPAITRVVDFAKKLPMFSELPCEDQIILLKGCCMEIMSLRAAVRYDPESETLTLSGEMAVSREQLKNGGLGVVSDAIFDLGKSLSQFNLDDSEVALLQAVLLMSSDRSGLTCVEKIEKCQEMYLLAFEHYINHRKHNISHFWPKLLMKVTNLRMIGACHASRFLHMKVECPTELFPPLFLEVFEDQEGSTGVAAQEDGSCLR
Chain of human Thyroid hormone Receptor alpha (TRa), THRA (gene 7067) (P10827 whole entry, looked up, the tested form may be a part): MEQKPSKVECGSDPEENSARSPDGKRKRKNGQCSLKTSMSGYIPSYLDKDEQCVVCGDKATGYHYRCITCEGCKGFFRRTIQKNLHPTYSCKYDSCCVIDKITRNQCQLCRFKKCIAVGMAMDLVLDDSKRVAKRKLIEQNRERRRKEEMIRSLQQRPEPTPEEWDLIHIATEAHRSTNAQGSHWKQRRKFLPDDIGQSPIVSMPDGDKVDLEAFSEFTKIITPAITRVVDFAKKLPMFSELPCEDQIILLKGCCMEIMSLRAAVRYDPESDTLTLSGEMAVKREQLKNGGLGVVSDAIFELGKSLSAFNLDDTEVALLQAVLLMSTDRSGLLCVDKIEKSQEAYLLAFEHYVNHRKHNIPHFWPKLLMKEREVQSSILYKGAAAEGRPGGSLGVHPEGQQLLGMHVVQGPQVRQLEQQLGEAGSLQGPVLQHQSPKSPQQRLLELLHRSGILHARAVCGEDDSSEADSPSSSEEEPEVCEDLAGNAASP
Chain of human Thyroid hormone Receptor beta (TRb), THRB (gene 7068) (P10828 whole entry, looked up, the tested form may be a part): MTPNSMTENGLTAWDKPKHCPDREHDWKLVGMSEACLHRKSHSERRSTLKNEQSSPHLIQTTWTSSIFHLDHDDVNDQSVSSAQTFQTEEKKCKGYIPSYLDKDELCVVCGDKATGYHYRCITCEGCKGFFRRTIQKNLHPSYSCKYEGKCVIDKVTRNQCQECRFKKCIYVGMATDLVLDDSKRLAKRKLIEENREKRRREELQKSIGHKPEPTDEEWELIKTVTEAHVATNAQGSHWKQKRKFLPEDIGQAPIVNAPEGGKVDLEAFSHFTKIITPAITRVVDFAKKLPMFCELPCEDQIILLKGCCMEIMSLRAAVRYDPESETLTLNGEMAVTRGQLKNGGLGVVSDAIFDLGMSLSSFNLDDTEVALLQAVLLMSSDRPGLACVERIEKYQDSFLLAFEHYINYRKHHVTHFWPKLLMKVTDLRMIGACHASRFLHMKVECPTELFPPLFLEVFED

## C[C@]12CCC(=O)C[C@@H]1CC[C@@H]1[C@@H]2CC[C@]2(C)[C@@H](O)CC[C@@H]12
[1]
  outcome: inactive
[2]
  outcome: inactive
[3]
  outcome: inactive
[4]
  outcome: inactive
[5]
  outcome: inactive
[6]
  outcome: inactive
[7]
  outcome: inactive

## Clc1ccc(C2(Cn3cncn3)CC(Br)CO2)c(Cl)c1 (stereo not drawn)
[6]
  outcome: inactive
[7]
  AC50: 19.8 µM (active)
  outcome: inactive

## O=C1C2(Cl)C3(Cl)C4(Cl)C(Cl)(Cl)C5(Cl)C3(Cl)C1(Cl)C5(Cl)C24Cl (stereo not drawn)
[8]
  outcome: inactive
[1]
  outcome: inactive
[2]
  outcome: inactive
[3]
  outcome: inactive
[4]
  outcome: inactive
[9]
  outcome: inactive
[6]
  outcome: inactive
[7]
  AC50: 0.514 µM (active)

## CC12CC1(C)C(=O)N(c1cc(Cl)cc(Cl)c1)C2=O (stereo not drawn)
[10]
  AC50: 19.7 µM (active)
[8]
  outcome: inactive
[1]
  outcome: inactive
[2]
  outcome: inactive
[3]
  outcome: inactive
[9]
  outcome: inactive
[5]
  outcome: inactive
[6]
  outcome: inactive
[7]
  AC50: 100 µM (active)
  outcome: inactive

## Oc1c(I)cc(I)cc1I
[6]
  outcome: inactive

## O=S(=O)(c1ccc(Cl)cc1)c1ccc(Cl)cc1
[6]
  outcome: inactive
[7]
  AC50: 14.4 µM (active) and 15.9 µM (active)

## CC(C)(C)CC(C)(C)c1ccc(O)cc1
[10]
  outcome: inactive
[8]
  outcome: inactive
[2]
  outcome: inactive
[3]
  outcome: inactive
[9]
  outcome: inactive
[5]
  outcome: inactive
[6]
  outcome: inactive
[7]
  AC50: 5.79 µM (active)

## CC(=O)C=C(C)C
[6]
  outcome: inactive
[7]
  outcome: inactive

## CC(C)C1CCC(Cc2ccc(Cl)cc2)C1(O)Cn1cncn1 (stereo not drawn)
[6]
  outcome: inactive
[7]
  outcome: inactive

## C[C@]12CC[C@H](O)CC1=CC[C@@H]1[C@@H]2CC[C@]2(C)C(=O)CC[C@@H]12
[6]
  outcome: inactive
[7]
  AC50: 2.22 µM (active) and 1.09 µM (active)

## CC(C)(C)c1cc(O)ccc1O
[8]
  outcome: inactive
[1]
  outcome: inactive
[3]
  outcome: inactive
[9]
  outcome: inactive
[6]
  outcome: inactive
[7]
  AC50: 15.3 µM (active)

## Oc1ccc(-c2ccccc2)cc1
[6]
  outcome: inactive
[7]
  AC50: 1.44 µM (active) and 925 nM (active)

## CC1(C)CCC(Cc2ccc(Cl)cc2)C1(O)Cn1cncn1 (stereo not drawn)
[10]
  AC50: 2.24 µM (active)
[2]
  outcome: inactive
[3]
  outcome: inactive
[4]
  outcome: inactive
[9]
  outcome: inactive
[5]
  outcome: inactive
[6]
  outcome: inactive
[7]
  AC50: 5.11 µM (active)

## C[C@H]1CCCC(=O)CCC/C=C/c2cc(O)cc(O)c2C(=O)O1
[6]
  outcome: inactive
[7]
  AC50: 7 nM (active) and 1.7 nM (active)

## COP(=O)(OC)O/C(=C\Cl)c1cc(Cl)c(Cl)cc1Cl
[10]
  AC50: 30.3 µM (active)
[3]
  outcome: inactive
[9]
  outcome: inactive
[6]
  outcome: inactive
[7]
  AC50: 3.18 µM (active)
